Reference: PubChem BioAssay AID651662 (NMMLSC, 2012)
Unmarked numbers belong to inactive results.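 How the source made its calls: active means fitted concentration giving half the fluorescence drop below 100 µM; inactive means the rest.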

experiment: compound effects, K562 without functional ABCB6 – cell-based, flow cytometry, PowderSet01 powders, counter-screen for ABCB6 inhibitor project, dose response (AID 651662); details: K562 empty-vector cells, 1 h; series mostly up to 100 µM; percent response (fluorescence change): at the top concentration

SMILES | percent response (fluorescence change) [%]
CCc1ccc(NC(=O)c2nc(S(=O)(=O)Cc3ccccc3)ncc2Cl)cc1 | 518
CCOc1ccccc1NC(=O)c1nc(S(=O)(=O)Cc2cccc(C)c2)ncc1Cl | 512
CC(=O)Nc1ccc(NC(=O)c2nc(S(=O)(=O)Cc3ccccc3)ncc2Cl)cc1 | 443
CC(=O)Nc1ccc(NC(=O)c2nc(S(=O)(=O)Cc3cccc(C)c3)ncc2Cl)cc1 | 2610
